Test in all cases: NCI-60 one-dose screen, 48 h (100 = growth as untreated, 0 = no growth, -100 = all killed)
Holding throughout (conditions): 10 µM unless noted

Test [1] has as its system NCI-H23 lung.
The test system of test [2] is NCI-H322M lung.
Test [3] deals with HOP-62 NSCLC.
For test [4], the system named is NCI-H460 lung.
The subject of test [5] is HOP-92 NSCLC.
In test [6] the test system is NCI-H522 lung.
Test [7] has as its system A549/ATCC NSCLC.
Test [8] deals with 786-0 renal.
The subject of test [9] is COLO 205 colon.
Test [10] relates to DU-145 prostate.
The test system of test [11] is K-562 leukemia.
The test system of test [12] is MALME-3M melanoma.
The subject of test [13] is MDA-MB-231 breast.
Test [14] relates to RXF 393 renal.
The subject of test [15] is SF-268 CNS.
The subject of test [16] is SF-295 CNS.
The test system of test [17] is SF-539 CNS.
In test [18] the test system is UACC-257 melanoma.
The test system of test [19] is M14 melanoma.
Test [20] deals with HCT-15 colon.

About 83,000 compounds went through this panel and 20% of them were active in at least one assay; those are over-represented in the sample as a whole.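 Percent growth is the endpoint: 0 to 100 indicates growth inhibition (40 means 60% inhibition), 0 means no net growth, and negative values indicate cell death.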 Unmarked numbers belong to inactive results. Active and inactive are the calls of the source. The calls were made as follows: active = growth percent below 10; inactive = the rest.

With `O=C1Nc2ccccc2/C1=C/c1cccs1`, the growth was 92.5% in [1]; 84.6% in [2]; 83.5% in test [3]; 92.5% in [4]; 75.3% in test [5]; 95.2% in [6]. Moreover, the growth in [7] was 95.2%; in test [8], 94.1%; in test [9], 107%; in [10], 103%; in test [11] it was 114%; in [12] it was 93.6%. In addition, the growth was 94.5% in [13]; 97.9% in test [14]; 94.1% in test [15]; 101% in test [16]; 86.7% in [17]; 100% in test [18]. Besides, the growth in [19] was 97.3%; in test [20], 78.8%.
Consider `CN1C(=O)N(C)C2Nn3c(s/c(=C4\C(=O)N(CCc5ccccc5)c5ccccc54)c3=O)=NC21` (stereo not given), for which the growth in [1] is 72%; in test [2], 72.6%; in [3], 75.9%; in test [4], 95.4%; in [5] it was 93.2%; in [6] it was 36.7%. The growth in test [7] is 55.6%; in test [8], 61.8%; in [9], 60.1%; in test [10], 63%; in [11], 34.9%; in test [12], 85.1%. Moreover, the growth in test [13] was 80.5%; in [14], 64.1%; in test [15], 60.9%; in test [16], 72%; in test [17], 48.4%; in test [18], 62.3%. Also, the growth in test [19] was 57.3%; in [20] it was 44.6%.
Consider `COc1ccc(-c2nc(-c3ccccn3)c(-c3ccccn3)n2CC(C)C)cc1OC1CCCC1`, for which the growth in test [1] is 31.2%; in test [2] it was 9.32% (active); in [3] it was 28.3%; in test [4] it was 5.25% (active); in [5], 35.2%; in [6], 20.8%. Moreover, the growth in [7] was 8.04% (active); in test [8], 24.5%; in test [9], 12.1%; in test [10], 28.7%; in [11], 10.4%; in test [12], 16.5%. The growth in test [13] was 30.8%; in [14], 19.3%; in test [15] it was 19%; in [16], 8.48% (active); in test [17], 39%; in test [18] it was 28.8%. The growth in test [19] is 20.9%; in [20], 33.9%.
As to `Cc1c(-c2noc(-c3ccc([N+](=O)[O-])cc3)n2)no[n+]1[O-]`, the growth in [1] was 86%; in test [2], 88.4%; in [3], 86.1%; in test [4] it was 103%; in [5], 85.2%; in test [6] it was 102%. Besides, the growth was 111% in test [7]; 99.5% in [8]; 113% in test [9]; 99.9% in [10]; 93.7% in [11]; 99.5% in [12]. For the same compound, the growth in [13] is 95.4%; in test [14], 102%; in test [15] it was 92.6%; in test [16], 99.9%; in test [17] it was 97.4%; in test [18], 106%. The growth was 93.8% in test [19] and 93.1% in test [20].
In the case of `O=c1oc2ccc(Br)cc2c(=O)n1-c1ccc(Cl)cc1F`, the growth in [1] was 2.82% (active); in test [2], 5.97% (active); in test [3], 2.2% (active); in test [4], 2.87% (active); in test [5], -12.6% (active); in test [6], -1.53% (active). The growth in test [7] is 8.23% (active); in test [8] it was -1.15% (active); in [9] it was 21.5%; in test [10], 16.4%; in [11] it was 6% (active); in test [12], -30.6% (active). The growth in test [13] is -22.6% (active); in test [14] it was 4.25% (active); in test [15], 8.43% (active); in [16], -58.4% (active); in test [17], 4.14% (active); in [18], -10.6% (active). Moreover, the results for the growth in test [19] and in test [20] were -11.9% (active) and 0.07% (active), respectively.
`Fc1cccc(COc2ccc(Nc3ncnc4onc(-c5ccccc5)c34)cc2)c1`: the growth is 18.1% in test [1]; 23.1% in test [2]; 33.4% in test [3]; 2.61% (active) in test [4]; 46.3% in test [5]; 5.66% (active) in test [6]. In addition, the growth in test [7] is 19.9%; in [8], 8.18% (active); in test [9] it was 8.73% (active); in test [10], -29.8% (active); in test [11], 12.1%; in [12] it was 41%. For the same compound, the growth in [13] is 13.8%; in test [14] it was -26.6% (active); in test [15] it was 29.2%; in [16], 2.77% (active); in test [17] it was -42.4% (active); in test [18], 54.8%. Moreover, the growth in test [19] is -23% (active); in test [20] it was 20.2%.
With `COC(=O)/C(CCC=C(C)C)=C1\[C@@H](OC(C)=O)C[C@@]2(C)[C@H]1CC(=O)N[C@H]1[C@@]3(C)CCNC(=O)[C@@H](C)[C@@H]3CC[C@@]12C`, the growth in test [1] was 99.2%; in [2], 98.3%; in test [3], 106%; in [4], 109%; in test [5] it was 106%; in test [6] it was 96.6%. Also, the growth is 106% in test [7]; 96.2% in test [8]; 109% in test [9]; 107% in [10]; 101% in test [11]; 101% in test [12]. The growth was 102% in test [13]; 112% in [14]; 101% in test [15]; 101% in test [16]; 103% in test [17]; 104% in test [18]. In addition, the figures for the growth in test [19] and in test [20] were 98.5% and 106%, respectively.
With `CC(C)Cn1c2c(c(=S)[nH]c1=O)CCC2`, the growth was 104% in [1]; 103% in [2]; 102% in test [3]; 105% in [4]; 113% in test [5]; 96.1% in test [6]. In addition, the growth is 103% in test [7]; 104% in [8]; 117% in test [9]; 111% in [10]; 103% in test [11]; 103% in test [12]. For the same compound, the growth in test [13] is 101%; in test [14], 109%; in test [15], 98.6%; in test [16], 107%; in [17] it was 97.4%; in [18] it was 109%. Also, the growth in test [19] and in test [20] was 105% throughout.

Values taken from PubChem BioAssay (NCI).
